According to PubChem BioAssay (NCI):
This is part of a sample that, as a whole, favours compounds with a hit. Of some 83,000 tested, about 20% had one in any assay.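 Assay: single dose, 48 h. Readout: percent growth (0 = no net growth; negative = cell death). Active: <10.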 Values without a mark were called inactive. Calls of active or inactive are those of the source.

How the values were obtained:
Assay in all cases: NCI-60 one-dose screen, 48 h (100 = growth as untreated, 0 = no growth, -100 = all killed)
Details in all cases: 10 µM unless noted
HCT-15 colon = tested on: HCT-15 colon
HT29 colon = tested on: HT29 colon
SNB-75 CNS = tested on: SNB-75 CNS
SNB-19 CNS = tested on: SNB-19 CNS
PC-3 prostate = tested on: PC-3 prostate
SK-MEL-5 melanoma = tested on: SK-MEL-5 melanoma
UACC-62 melanoma = tested on: UACC-62 melanoma
LOX IMVI melanoma = tested on: LOX IMVI melanoma
SK-MEL-28 melanoma = tested on: SK-MEL-28 melanoma
SK-MEL-2 melanoma = tested on: SK-MEL-2 melanoma
EKVX NSCLC = tested on: EKVX NSCLC
SN12C renal = tested on: SN12C renal
UO-31 renal = tested on: UO-31 renal
TK-10 renal = tested on: TK-10 renal
ACHN renal = tested on: ACHN renal
A498 renal = tested on: A498 renal
MOLT-4 leukemia = tested on: MOLT-4 leukemia
CAKI-1 renal = tested on: CAKI-1 renal
CCRF-CEM leukemia = tested on: CCRF-CEM leukemia
U251 CNS = tested on: U251 CNS

| Compound | growth (HCT-15 colon) | growth (HT29 colon) | growth (SNB-75 CNS) | growth (SNB-19 CNS) | growth (PC-3 prostate) | growth (SK-MEL-5 melanoma) | growth (UACC-62 melanoma) | growth (LOX IMVI melanoma) | growth (SK-MEL-28 melanoma) | growth (SK-MEL-2 melanoma) | growth (EKVX NSCLC) | growth (SN12C renal) | growth (UO-31 renal) | growth (TK-10 renal) | growth (ACHN renal) | growth (A498 renal) | growth (MOLT-4 leukemia) | growth (CAKI-1 renal) | growth (CCRF-CEM leukemia) | growth (U251 CNS) |
| --- | --- | --- | --- | --- | --- | --- | --- | --- | --- | --- | --- | --- | --- | --- | --- | --- | --- | --- | --- | --- |
| O=C(NNc1nc2cc(F)c(F)cc2n2c(CN3CC4CNCC4C3)ccc12)c1ncccn1 (stereo not drawn) | 19.8% | 23.5% | 52.1% | 29.9% | 17.6% | -33.8% (active) | -20.1% (active) | 1.73% (active) | 29.3% | 9.68% (active) | 20% | 25.8% | 13.6% | 16.2% | 12.7% | 18.7% | -6.62% (active) |  |  |  |
| Nc1ccccc1NC(=O)c1ccc(NC(=O)C/C=C/c2cccnc2)cn1 | 21.4% | 12.9% | 29.4% | 33.1% | 31.6% | -75.9% (active) | 0.71% (active) | 1.78% (active) | -34% (active) | 15.9% | 52.9% | 25.2% | 0.829% (active) | 17.4% | 26.1% | -35.3% (active) | 17.3% | 29.2% |  |  |
| Cc1ccc2c(c1)C13C(=C2Br)CCCN1C(=O)c1ccccc13 (stereo not drawn) | 73% | 98.9% | 89.9% | 89.2% | 67.9% | 88% | 67.4% | 103% | 92.5% | 100% | 91.3% | 92.5% | 76.5% | 99.9% |  | 92.4% | 79.8% | 75.8% | 79.7% |  |
| O=C(NNc1nc2cc(F)ccc2n2c(CN3CCC(O)C3)ccc12)c1cnccn1 (stereo not drawn) | 25.7% | 23.8% | 51.9% | 22.3% | 25.2% | 4.28% (active) | 0.128% (active) | -0.788% (active) | 25.5% | 20% | 10.1% | 24.3% | 11% | 20.5% | 14.3% | 26.2% | 3.23% (active) |  | 10.3% |  |
| Cc1ccc(NC(=O)c2ccc(CN3CCOCC3)c(C(F)(F)F)c2)cc1Oc1ccc(-c2[nH]nc3ncnc(N)c23)cc1 | 40.5% | 37% | 112% |  | 43.4% | 16.3% | 19.4% | 59.1% | 47.8% | 59.6% | 65.6% | 82.3% | 54.6% | 80% | 58.2% | 87.3% | 46.3% | 39.2% | 47.8% | 66.9% |
| CC1(C)CC[C@]2(C(=O)O)CC[C@]3(C)C(=CC[C@@H]4[C@@]5(C)CC/C(=N\OCCC#N)C(C)(C)[C@@H]5CC[C@]43C)[C@@H]2C1 | 106% | 109% | 53.4% | 104% | 99.2% | 98.4% | 92.6% | 91.8% | 106% | 93.5% | 70.7% | 86.7% | 61.1% | 51.3% | 100% | 51.3% | 101% | 59.7% | 90.1% |  |
| Cc1cc(C)c2sc(=O)n(Cc3nnc(SCCC(=O)O)o3)c2n1 | 99.6% | 110% | 103% | 95.4% | 92.7% |  | 95.5% | 99.2% | 101% |  | 102% | 97.8% | 91.8% |  | 103% |  | 90.6% | 89.5% |  | 102% |
| COc1ccc(-c2nc(C(Cl)Cl)nc3cc(-c4ccccc4)nn23)cc1 | 4.52% (active) | -20.2% (active) | -9.44% (active) |  | 35.5% | 34.1% | 37.9% | 23.7% | -46.4% (active) | 77.4% | -3.98% (active) | 29.1% | 25.7% | 33.1% | -55.3% (active) | -33.4% (active) | 4.01% (active) | -14.5% (active) | 18.2% | -51.7% (active) |
| CCCn1cnc2c(c1=N)C(c1ccc(OC)cc1)c1sc3c(CC)cccc3c1O2 (stereo not drawn) | 18.9% | 5.9% (active) | 16.5% | 22% | 3.57% (active) | 30.3% | 15.9% | 27.4% | 57.8% | 40.5% | 46.4% | 29.5% | 33.5% | 74.6% | 35.7% | -11.5% (active) | 14.5% | 32.8% | 4.77% (active) |  |
| COC(=O)/C=C/c1c(C2(C)NC(=O)c3ccccc3N2)c(=O)oc2ccc(Cl)cc12 (stereo not drawn) | 91.4% | 96% | 74% |  | 89.2% | 91.4% | 75.4% | 97% | 97.6% | 93.7% | 88.3% | 87.9% | 67.8% | 108% | 87.4% | 59.3% | 101% | 78.2% | 101% | 88% |
| N/C(=N\C(N)=N\c1nc2ccccc2s1)c1cccc(F)c1 | 94.6% [5 µM] | 111% [5 µM] | 89.2% [5 µM] | 96% [5 µM] | 75.5% [5 µM] | 98.2% [5 µM] | 89.1% [5 µM] | 83.2% [5 µM] | 108% [5 µM] | 98% [5 µM] | 81.4% [5 µM] | 76.9% [5 µM] | 82.8% [5 µM] | 187% [5 µM] | 85.9% [5 µM] | 97.1% [5 µM] | 84.9% [5 µM] | 84% [5 µM] | 93.9% [5 µM] |  |
| COc1cc(Cn2cc3c(c2)-c2onc(CN4CCOCC4)c2CC3)cc(OC)c1OC | 97.9% | 104% | 117% | 97.2% | 91.6% | 74.9% | 78.8% | 100% | 105% | 104% | 83% | 95.5% | 78.7% | 107% | 99.5% | 114% | 98.3% | 94.7% | 96.9% |  |
| Cc1nc(-c2ccccc2O)ccc1C(=O)N=Nc1c(O)[nH]c2ccc(Br)cc12 | 69.9% | 112% | 93.7% | 101% | 88.2% | 96.9% | 91.6% | 107% |  | 104% | 79.6% | 95.1% | 73% | 167% | 91.5% | 101% | 102% | 84.6% | 86.1% |  |
| COc1ccccc1NC1=C(Cl)C(=O)c2nc(C)ccc2C1=O | -47% (active) | 75% | 105% | 38.9% | 27.4% | -93.3% (active) | -45.8% (active) | -73% (active) | 14.1% | 78.8% | 28.5% | -49.5% (active) | -65.7% (active) | 148% | -99.9% (active) | 71.8% | -39% (active) |  | -4.94% (active) |  |
| CC(=O)c1ccc(Nc2nc(SCC(C)C)nc(-c3ccc(F)cc3)c2C#N)cc1 | 104% | 107% | 125% |  | 108% | 101% | 108% | 112% | 108% | 109% | 114% | 110% | 115% | 123% | 104% | 117% | 107% | 115% | 107% | 104% |
| Cc1ccc(-c2nnc(SCc3ccc(O)c4ncccc34)n2-c2ccccc2)cc1 | 6.13% (active) | 36% | -5.25% (active) | 9.09% (active) | 5.96% (active) | -28.2% (active) | -27.7% (active) | 3.35% (active) | 23% | -0.952% (active) | 10.7% | 15.1% | -12.8% (active) | 7.85% (active) | 8.47% (active) | 26% | 8.15% (active) | 9.59% (active) | 8.76% (active) |  |
